Results on 9 molecules are retold here after PubChem BioAssay (NCI).

Compounds without any hit were thinned out: in the full panel of roughly 79,000, 15% have a hit. A number with no mark means an inactive call. Calls of active or inactive are those of the source. No stated cut-off is given here; in the data, active means growth inhibition above about 70%; inactive means the rest.

The nature of assay [1]: NCI Yeast Anticancer Drug Screen. Data for the rad50 strain (AID 155).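 Further: 0% = growth of vehicle-only cultures of the same strain.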 The following applies: S. cerevisiae rad50 strain growth inhibition, hits give high values. The gist of the method: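 Yeast carrying a defined DNA repair defect were exposed to test compounds, and growth was compared with vehicle-treated controls to give percent inhibition.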
A short description of assay [2]: NCI Yeast Anticancer Drug Screen. Data for the mec2-1 strain (AID 157). The following applies: S. cerevisiae mec2-1 strain, hits give high values. The gist of the method:
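Growth inhibition is read against vehicle-treated controls after compound exposure of the mec2-1 yeast strain, which is defective in DNA damage repair or cell cycle control.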

Assay [3] in a line: NCI Yeast Anticancer Drug Screen. Data for the sgs1 mgt1 strain (AID 161).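 Further: 0% = growth of cultures given vehicle only.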 The following applies: S. cerevisiae sgs1 mgt1 strain, hits give high values. The gist of the method:
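Compounds are added to genetically altered yeast, and growth is compared with cultures given vehicle alone to give percent inhibition.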

Assay [4] in a line: NCI Yeast Anticancer Drug Screen. Data for the cln2 rad14 strain (AID 165).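 Further: 0% = growth equal to vehicle treated cultures.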 The following applies: S. cerevisiae cln2 rad14 strain, hits give high values. The gist of the method: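 Growth inhibition, relative to vehicle-treated controls, is the read-out. The test organism is a yeast strain with defined genetic alterations, cln2 rad14.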
Assay [5] can be described thus: NCI Yeast Anticancer Drug Screen. Data for the bub3 strain (AID 167). The following applies: S. cerevisiae bub3 mutant strain, hits give high values. In outline: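 Compounds were applied to a genetically altered yeast strain carrying a cell-cycle control defect. Growth inhibition was scored against vehicle-treated controls.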
Assay [6] can be described thus: NCI Yeast Anticancer Drug Screen. Data for the mlh1 rad18 strain (AID 175). The following applies: S. cerevisiae mlh1 rad18 strain growth inhibition, hits give high values. The gist of the method: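 Cells of a genetically altered yeast strain, deficient in DNA damage repair, were treated with compound. Their growth was then compared with that of vehicle-treated cultures to give inhibition.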

The mark [7] stands for this setting: at 5.0 µM (retest, dose inferred, filed as 0.5).
Setting [8] is: at 50.0 µM (retest, dose inferred, filed as 5.0).

`CCCN(CCC)C(=O)CCC(C)=O`: the growth inhibition in assay [1] (setting [7]) is 0%; in assay [1] (setting [8]), -3%; in assay [1] (at 50.0 µM), -13.8%; in assay [2] (setting [7]), 1%; in assay [2] (setting [8]), 2%; in assay [2] (at 50.0 µM) it was -7.5%. Moreover, the growth inhibition in assay [3] (setting [7]) was 1%; in assay [3] (setting [8]), -1%; in assay [3] (at 50.0 µM) it was -23.8%; in assay [4] (setting [7]), -7%; in assay [4] (setting [8]) it was 3%; in assay [4] (at 50.0 µM), 41.5%. Besides, the growth inhibition is -1% in assay [5] (setting [7]); -3% in assay [5] (setting [8]); -18.4% in assay [5] (at 50.0 µM); 1% in assay [6] (setting [7]); -3% in assay [6] (setting [8]); 17.1% in assay [6] (at 50.0 µM).
In the case of `Cc1cccc(NC(=O)Oc2ccc(Cl)c3cccnc23)c1`, the growth inhibition in assay [1] (setting [7]) is 75% (active); in assay [1] (setting [8]), 99% (active); in assay [1] (at 50.0 µM), 88.5% (active); in assay [2] (setting [7]), 57%; in assay [2] (setting [8]) it was 99% (active); in assay [2] (at 50.0 µM), 88.7% (active). The growth inhibition was 97% (active) in assay [3] (setting [7]); 99% (active) in assay [3] (setting [8]); 91.8% (active) in assay [3] (at 50.0 µM); 95% (active) in assay [4] (setting [7]); 99% (active) in assay [4] (setting [8]); 89.9% (active) in assay [4] (at 50.0 µM). In addition, the growth inhibition in assay [5] (setting [7]) was 82% (active); in assay [5] (setting [8]), 67%; in assay [5] (at 50.0 µM), 85.5% (active); in assay [6] (setting [7]), 72% (active); in assay [6] (setting [8]), 99% (active); in assay [6] (at 50.0 µM) it was 88.8% (active).
As to `O=c1[nH]c2c([N+](=O)[O-])cc(Cl)cc2nc1/C=C(\O)c1ccco1`, the growth inhibition in assay [1] (setting [7]) was 17%; in assay [1] (setting [8]) it was 74% (active); in assay [1] (at 50.0 µM) it was 72.7% (active); in assay [2] (setting [7]), -5%; in assay [2] (setting [8]) it was 44%; in assay [2] (at 50.0 µM), 56.1%. In addition, the growth inhibition in assay [3] (setting [7]) is 1%; in assay [3] (setting [8]), 54%; in assay [3] (at 50.0 µM), 84.2% (active); in assay [4] (setting [7]) it was -1%; in assay [4] (setting [8]), 62%; in assay [4] (at 50.0 µM), 59%. Also, the growth inhibition in assay [5] (setting [7]) was 4%; in assay [5] (setting [8]) it was 66%; in assay [5] (at 50.0 µM), 32.6%; in assay [6] (setting [7]), -4%; in assay [6] (setting [8]), 70% (active); in assay [6] (at 50.0 µM), 80% (active).
For `Cc1c(N)nc(C(CC(N)=O)NCC(N)C(N)=O)nc1C(=O)NC(C(=O)NC(C)C(O)C(C)C(=O)NC(C(=O)NCCc1nc(-c2nc(C(=O)NCCCNC(C)c3ccccc3)cs2)cs1)C(C)O)C(OC1OC(CO)C(O)C(O)C1OC1OC(CO)C(O)C(OC(N)=O)C1O)c1cnc[nH]1` (configuration not stated), the growth inhibition was 97% (active) in assay [1] (setting [7]); 98% (active) in assay [1] (setting [8]); 92.2% (active) in assay [1] (at 50.0 µM); 97% (active) in assay [2] (setting [7]); 99% (active) in assay [2] (setting [8]); 93.5% (active) in assay [2] (at 50.0 µM). Moreover, the growth inhibition in assay [3] (setting [7]) was 95% (active); in assay [3] (setting [8]), 98% (active); in assay [3] (at 50.0 µM), 93.5% (active); in assay [4] (setting [7]) it was 85% (active); in assay [4] (setting [8]), 93% (active); in assay [4] (at 50.0 µM) it was 90.4% (active). In addition, the growth inhibition was 93% (active) in assay [5] (setting [7]); 98% (active) in assay [5] (setting [8]); 93.3% (active) in assay [5] (at 50.0 µM); 98% (active) in assay [6] (setting [7]); 99% (active) in assay [6] (setting [8]); 92.2% (active) in assay [6] (at 50.0 µM).
Consider `Cc1c(-c2ccccc2)ccnc1/C=N/NC(=S)Nc1ccccc1`, for which the growth inhibition in assay [1] (setting [7]) was 1%; in assay [1] (setting [8]), 39%; in assay [1] (at 50.0 µM) it was 89.2% (active); in assay [2] (setting [7]), 1%; in assay [2] (setting [8]), 31%; in assay [2] (at 50.0 µM) it was 94% (active). The growth inhibition in assay [3] (setting [7]) was 4%; in assay [3] (setting [8]), 88% (active); in assay [3] (at 50.0 µM), 95.1% (active); in assay [4] (setting [7]) it was 1%; in assay [4] (setting [8]), 23%; in assay [4] (at 50.0 µM), 92.1% (active). The growth inhibition in assay [5] (setting [7]) was -2%; in assay [5] (setting [8]) it was 49%; in assay [5] (at 50.0 µM) it was 95.7% (active); in assay [6] (setting [7]) it was -5%; in assay [6] (setting [8]) it was 59%; in assay [6] (at 50.0 µM), 93.8% (active).
Turning to `O=C(CCCl)Nc1cc2ccccc2oc1=O`, the growth inhibition was -19% in assay [1] (setting [7]); -19% in assay [1] (setting [8]); -8.5% in assay [1] (at 50.0 µM); -2% in assay [2] (setting [7]); -17% in assay [2] (setting [8]); 15.9% in assay [2] (at 50.0 µM). For the same molecule, the growth inhibition in assay [3] (setting [7]) was -10%; in assay [3] (setting [8]), 23%; in assay [3] (at 50.0 µM), 6.65%; in assay [4] (setting [7]), 1%; in assay [4] (setting [8]), 13%; in assay [4] (at 50.0 µM) it was 0.55%. Also, the growth inhibition in assay [5] (setting [7]) is -4%; in assay [5] (setting [8]) it was -10%; in assay [5] (at 50.0 µM), -1.1%; in assay [6] (setting [7]), -16%; in assay [6] (setting [8]), 19%; in assay [6] (at 50.0 µM), -2.15%.
As for `O=C(c1ccccc1)c1ccc(OCC2CO2)cc1` (configuration not stated), the growth inhibition was 10% in assay [1] (setting [7]); 77% (active) in assay [1] (setting [8]); 64.3% in assay [1] (at 50.0 µM); -2% in assay [2] (setting [7]); 23% in assay [2] (setting [8]); 25% in assay [2] (at 50.0 µM). For the same molecule, the growth inhibition in assay [3] (setting [7]) is 10%; in assay [3] (setting [8]), 64%; in assay [3] (at 50.0 µM) it was 50.4%; in assay [4] (setting [7]), -5%; in assay [4] (setting [8]) it was 58%; in assay [4] (at 50.0 µM) it was 20.6%. The growth inhibition is -1% in assay [5] (setting [7]); 29% in assay [5] (setting [8]); 12.1% in assay [5] (at 50.0 µM); 7% in assay [6] (setting [7]); 74% (active) in assay [6] (setting [8]); 71.9% (active) in assay [6] (at 50.0 µM).
Turning to `O=C(Oc1ccc(/C=C/[n+]2ccccc2)c(OC(=O)c2ccccc2)c1)c1ccccc1`, the growth inhibition is -4% in assay [1] (setting [7]); 93% (active) in assay [1] (setting [8]); 49.6% in assay [1] (at 50.0 µM); 14% in assay [2] (setting [7]); 97% (active) in assay [2] (setting [8]); 18.7% in assay [2] (at 50.0 µM). The growth inhibition was -11% in assay [3] (setting [7]); 95% (active) in assay [3] (setting [8]); 70.2% (active) in assay [3] (at 50.0 µM); -8% in assay [4] (setting [7]); 91% (active) in assay [4] (setting [8]); 5.7% in assay [4] (at 50.0 µM). In addition, the growth inhibition is 1% in assay [5] (setting [7]); 83% (active) in assay [5] (setting [8]); -1.45% in assay [5] (at 50.0 µM); 7% in assay [6] (setting [7]); 98% (active) in assay [6] (setting [8]); 48.7% in assay [6] (at 50.0 µM).
Turning to `CCC[CH2][Sn]([CH2]CCC)([O]C(=O)C1CCC(=O)N1)[O]C(=O)C1CCC(=O)N1` (configuration not stated), the growth inhibition in assay [1] (setting [7]) is 93% (active); in assay [1] (setting [8]) it was 93% (active); in assay [1] (at 50.0 µM), 90.3% (active); in assay [2] (setting [7]), 94% (active); in assay [2] (setting [8]), 94% (active); in assay [2] (at 50.0 µM) it was 90.7% (active). Also, the growth inhibition in assay [3] (setting [7]) was 91% (active); in assay [3] (setting [8]), 91% (active); in assay [3] (at 50.0 µM) it was 90% (active); in assay [4] (setting [7]) it was 96% (active); in assay [4] (setting [8]), 96% (active); in assay [4] (at 50.0 µM) it was 91% (active). Further, the growth inhibition in assay [5] (setting [7]) is 94% (active); in assay [5] (setting [8]), 94% (active); in assay [5] (at 50.0 µM), 90.9% (active); in assay [6] (setting [7]), 95% (active); in assay [6] (setting [8]), 95% (active); in assay [6] (at 50.0 µM), 88.7% (active).
